Experimental data taken from patent publication US6124449, “High affinity TGFβ nucleic acid ligands and inhibitors” (NeXstar Pharmaceuticals, Inc.).

Assays:
KGF (hKGF) = molecular target: T1, KGF (hKGF) (Homo sapiens, UniProt P21781 P21781:32-194); assay: filter; similar to random RNA; details: label: 5'-biotin for BIAcore specificity; proposed double pseudoknot; ssRNA; 2'-F C and U
T1 sequence: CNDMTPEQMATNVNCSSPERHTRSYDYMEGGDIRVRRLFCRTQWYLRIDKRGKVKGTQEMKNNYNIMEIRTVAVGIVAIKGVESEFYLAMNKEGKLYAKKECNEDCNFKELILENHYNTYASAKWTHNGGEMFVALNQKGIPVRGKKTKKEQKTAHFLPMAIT

VEGF (hVEGF) = VEGF (hVEGF) (Homo sapiens, UniProt P15692-4 P15692-4:27-191); assay: filter; similar to random RNA; details: chain copies: 2; label: 5'-biotin for BIAcore specificity; proposed double pseudoknot; ssRNA; 2'-F C and U
Sequence of VEGF (hVEGF) (P15692 other isoform, or with tags, fused parts or gaps): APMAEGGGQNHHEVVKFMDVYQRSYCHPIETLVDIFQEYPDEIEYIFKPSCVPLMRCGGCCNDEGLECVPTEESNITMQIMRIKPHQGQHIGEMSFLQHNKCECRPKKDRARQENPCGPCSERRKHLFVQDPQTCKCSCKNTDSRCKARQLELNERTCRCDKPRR

TGF-beta2 = molecular target: T2, TGF-beta2 (Homo sapiens, UniProt P61812 P61812:303-414); assay: filter; similar to random RNA by filter; details: chain copies: 2; label: 5'-biotin for BIAcore specificity; proposed double pseudoknot; ssRNA; 2'-F C and U
T2 sequence: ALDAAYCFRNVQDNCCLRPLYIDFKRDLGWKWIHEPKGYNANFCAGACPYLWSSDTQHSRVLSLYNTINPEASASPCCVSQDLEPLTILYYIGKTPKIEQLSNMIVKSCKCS

Question: How did the binding signal (KGF (hKGF)) turn out when “GGGAGGACGAUGCGGUUAUGGGCGUCAACACCGCUAUUACAGUUUUCGCCUCCCCCAGACGACUCGCCCGA” was run?
Answer: > 34000 fold Kd vs hTGF-beta1

Question: And the binding signal (VEGF (hVEGF))?
Answer: > 340000 fold Kd vs hTGF-beta1

Question: And the binding signal (TGF-beta2)?
Answer: > 340000 fold Kd vs hTGF-beta1

Question: What does the source list for “GGGAGGACGAUGCGGGGGUUAUUGGGCGUCAACAUCCCCGAUUCUUUUCACGUCCAGACGACUCGCCCGA”?
Answer: binding signal (KGF (hKGF)): > 34000 fold Kd vs hTGF-beta1; binding signal (VEGF (hVEGF)): > 340000 fold Kd vs hTGF-beta1; binding signal (TGF-beta2): > 340000 fold Kd vs hTGF-beta1
